The results in this text go back to PubChem BioAssay (NCI).

Common to all, as to test: NCI-60 one-dose screen, 48 h (100 = growth as untreated, 0 = no growth, -100 = all killed)
Settings in all cases: 10 µM unless noted

Experiment [1] concerns T-47D breast.
The test system of experiment [2] is BT-549 breast.
Experiment [3] relates to MDA-MB-435 melanoma.
The test system of experiment [4] is SW-620 colon.
Experiment [5] relates to MCF7 breast.
Experiment [6] concerns HCT-116 colon.
Experiment [7] relates to HCC-2998 colon.
Experiment [8] has as its system KM12 colon.

Structures are written as SMILES. The panel holds about 83,000 compounds, 20% with a hit somewhere; the sample as a whole holds those more often.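 Results are percent growth after 48 hours of single-concentration exposure. 100 means growth as in untreated cells, lower positive values show inhibition; negative values down to -100 show cell death.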 A number with no mark means an inactive call. The source made the active and inactive calls. Rule for the calls: active = growth percent below 10; inactive = the rest.

As to `COc1cc(OC)c2cc(C(=O)c3ccc(C#N)cc3)c(=O)oc2c1`, the growth was 88.2% in experiment [1]; 87.3% in experiment [2]; 94.6% in experiment [3]; 106% in experiment [4]; 97.1% in experiment [5]; 92.1% in experiment [6]. The figures for the growth in experiment [7] and in experiment [8] were 107% and 97.5%, respectively.

On to `CCCCNc1ccc(-c2ccc(NCCCC)cc2)cc1`, for which the growth in experiment [1] was 45.9%; in experiment [2] it was 31.1%; in experiment [3], 40.8%; in experiment [4] it was 78.6%; in experiment [5] it was 34.3%; in experiment [6] it was 55.3%. In addition, the growth in experiment [7] is 94.7%; in experiment [8], 56.9%.

For `CC(=O)C1C(=O)C(=O)N(c2ccc(Cl)c(Cl)c2)C1=O` (configuration not stated), the growth in experiment [1] is 93.2%; in experiment [2] it was 97.5%; in experiment [3], 103%; in experiment [4], 108%; in experiment [5] it was 89.1%; in experiment [6], 91.3%. Moreover, the growth was 101% in experiment [7] and 103% in experiment [8].

Consider `CCOC(=O)/C(C#N)=C\c1c[nH]c2ccccc12`, for which the growth is 86.5% in experiment [1]; 129% in experiment [2]; 113% in experiment [3]; 115% in experiment [4]; 77% in experiment [5]; 100% in experiment [6]. The growth in experiment [7] is 108%; in experiment [8], 109%.

As to `Oc1ccc2ccccc2c1CN1CCOCC1`, the growth is 104% in experiment [1]; 103% in experiment [2]; 112% in experiment [3]; 113% in experiment [4]; 106% in experiment [5]; 103% in experiment [6]. Moreover, the growth was 105% in experiment [7] and 114% in experiment [8].

With `CC(=O)NNC(=S)/N=C\C(C(=O)c1ccccc1)=C(/O)c1ccccc1`, the growth was 87.8% in experiment [1]; 92.7% in experiment [2]; 109% in experiment [3]; 110% in experiment [4]; 93.6% in experiment [5]; 96.5% in experiment [6]. The growth in experiment [7] is 102%; in experiment [8], 99.4%.

As for `COc1nc(Nc2cccc(C(F)(F)F)c2)nc(OC)n1`, the growth in experiment [1] was 92.5%; in experiment [2], 91%; in experiment [3] it was 106%; in experiment [4] it was 110%; in experiment [5], 97.9%; in experiment [6], 97%. Besides, the growth in experiment [7] was 108%; in experiment [8], 97.8%.

`O=C1C=Cc2ccccc2/C1=C/c1[nH]c(=O)[nH]c1O`: the growth in experiment [1] was 39.6%; in experiment [2], 20.6%; in experiment [3], -6.05% (active); in experiment [4] it was 22%; in experiment [5], 12.9%; in experiment [6], 17.2%. In addition, the growth in experiment [7] is 54.1%; in experiment [8], 40.2%.

`OC(CBr)CCBr` (configuration not stated): the growth in experiment [1] is 93.6%; in experiment [2], 124%; in experiment [3] it was 97.2%; in experiment [4], 104%; in experiment [5] it was 86.6%; in experiment [6] it was 104%. Further, the values for the growth in experiment [7] and in experiment [8] were 111% and 113%, respectively.

In the case of `C=C1C(=O)C2CCN1CC2`, the growth in experiment [1] was 98%; in experiment [2], 96.9%; in experiment [3], 93.7%; in experiment [4] it was 67.2%; in experiment [5], 94.3%; in experiment [6], 56.4%. The growth in experiment [7] is 106%; in experiment [8], 102%.

With `CN(CCCN(C)CCC1CCCCC1)CCC1CCCCC1`, the growth was 17.9% in experiment [1]; 39.2% in experiment [2]; -26.1% (active) in experiment [3]; 75.2% in experiment [4]; -47.4% (active) in experiment [5]; 47.2% in experiment [6]. Moreover, the growth in experiment [7] was -30.1% (active); in experiment [8], 46.7%.

In the case of `CCCCN(C=S)CCCC`, the growth is 81% in experiment [1]; 97.4% in experiment [2]; 105% in experiment [3]; 96.4% in experiment [4]; 87.6% in experiment [5]; 98.9% in experiment [6]. The growth in experiment [7] and in experiment [8] was 102% throughout.

In the case of `O=S(Cc1ccccc1)/C(=C/NC(=S)Nc1ccccc1)c1ccccc1` (configuration not stated), the growth in experiment [1] is 90.2%; in experiment [2], 97.6%; in experiment [3], 104%; in experiment [4], 104%; in experiment [5], 102%; in experiment [6], 91.1%. The growth is 102% in experiment [7] and 99% in experiment [8].

In the case of `Cc1ccc(N)c(S(=O)(=O)O)c1`, the growth is 101% in experiment [1]; 104% in experiment [2]; 117% in experiment [3]; 101% in experiment [4]; 98.9% in experiment [5]; 98.1% in experiment [6]. Also, the growth in experiment [7] was 95.7%; in experiment [8] it was 101%.

Take `O=[N+]([O-])c1c(O)c(CNCCCO)cc(CNCCCO)c1O`: the growth in experiment [1] is 113%; in experiment [2], 119%; in experiment [3] it was 111%; in experiment [4], 96.3%; in experiment [5] it was 112%; in experiment [6], 97.4%. Moreover, the results for the growth in experiment [7] and in experiment [8] were 106% and 138%, respectively.

In the case of `Nc1ncc([N+](=O)[O-])cn1`, the growth was 103% in experiment [1]; 111% in experiment [2]; 113% in experiment [3]; 104% in experiment [4]; 98.1% in experiment [5]; 106% in experiment [6]. For the same compound, the growth was 107% in experiment [7] and 101% in experiment [8].

Consider `C=C(OC(C)=O)c1ccccc1`, for which the growth in experiment [1] was 89.5%; in experiment [2], 107%; in experiment [3], 107%; in experiment [4], 97.4%; in experiment [5], 97.1%; in experiment [6], 98%. Besides, the growth was 110% in experiment [7] and 102% in experiment [8].

Take `CCOC(=O)CNC`: the growth is 97.2% in experiment [1]; 109% in experiment [2]; 98.7% in experiment [3]; 98.2% in experiment [4]; 93.8% in experiment [5]; 108% in experiment [6]. Moreover, the growth in experiment [7] was 96%; in experiment [8], 107%.

As to `CCCc1cccc(CCC)c1NC(=O)Nc1cc(Cl)cc(Cl)c1`, the growth in experiment [1] was 82.3%; in experiment [2], 86.6%; in experiment [3] it was 104%; in experiment [4] it was 123%; in experiment [5] it was 99.1%; in experiment [6], 91.2%. For the same compound, the growth is 116% in experiment [7] and 101% in experiment [8].

Consider `N=C(N)c1nn(C2OC(CO)C(O)C2O)c2nc[nH]c(=O)c12` (configuration not stated), for which the growth in experiment [1] was -14.6% (active); in experiment [2], -14.8% (active); in experiment [3], -49.5% (active); in experiment [4], -4.15% (active); in experiment [5], 4.19% (active); in experiment [6] it was -80.3% (active). For the same compound, the figures for the growth in experiment [7] and in experiment [8] were -22.8% (active) and -49.4% (active), respectively.

Consider `Cc1ccc(O)c(N)c1`, for which the growth is 92.8% in experiment [1]; 95.2% in experiment [2]; 112% in experiment [3]; 121% in experiment [4]; 99.9% in experiment [5]; 111% in experiment [6]. Further, the growth in experiment [7] and in experiment [8] was 110% throughout.

In the case of `OCC1CCC(O)C(CO)N1` (configuration not stated), the growth in experiment [1] is 111%; in experiment [2], 100%; in experiment [3], 102%; in experiment [4], 101%; in experiment [5], 92.6%; in experiment [6] it was 102%. Moreover, the growth in experiment [7] is 115%; in experiment [8], 103%.

Regarding `C[n+]1c(/C=C\C=C\N2CCCCC2)sc2ccccc21`, the growth in experiment [1] is 5.32% (active); in experiment [2], 1.35% (active); in experiment [3] it was -1.72% (active); in experiment [4], 12.5%; in experiment [5] it was 4.75% (active); in experiment [6] it was -24.5% (active). Also, the results for the growth in experiment [7] and in experiment [8] were 14% and -11% (active), respectively.

As for `Nc1cc(F)ccc1[N+](=O)[O-]`, the growth in experiment [1] was 104%; in experiment [2], 103%; in experiment [3] it was 111%; in experiment [4] it was 104%; in experiment [5], 97.6%; in experiment [6], 97.9%. Further, the growth in experiment [7] was 102%; in experiment [8], 104%.
